Screening results: PubChem BioAssay, National Center for Advancing Translational Sciences (NCATS)
Compounds with a hit are over-represented: about 4.8% of the library has one in this group of screens.
IL1B secr inh: inflammasome signaling inhibition, IL-1 beta readout; THP-1 LPS/ATP IL-1B secretion, AlphaLISA, 16 h; stronger effect = lower value; activity change, % at 57.5 µM; hit rate 4.7% among 360,000; AID 743279; in the data active means activity change below about -50%; inconclusive means mostly about -30% to -49%; further: on the % scale 0 is the no-effect control and ±100 the full control effect
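THP-1 cells pretreated 1 hr with compounds (up to 57.5 uM final), then stimulated with LPS (250 ng/mL final) plus ATP (1.25 mM final); secreted IL-1B measured by AlphaLISA after 16 hr, decreased signal indicating inhibition.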
USP2a block: USP2a (human) protease inhibition. O75604. USP2 core, Ub-CHOP2 coupled fluorogenic reporter, 485/531. Potency, µM (series often up to 38.3 µM), inactives show at the top dose activity change, negative = inhibition, most hits filed as inhibitors. hit rate 0.01% among 330,000. AID 463254;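 further: potency means the concentration at half of the fitted maximal effect; plate controls were DMSO wells for no effect and full inhibition by NEM control for full effect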
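Cell-free coupled assay: 10nM USP2 core preincubated 30min RT with compound in Tris-HCl pH 8.0/CaCl2/CHAPS buffer, then 25nM Ub-CHOP2 and 25nM reporter substrate; fluorescence (Ex 485/Em 531) read after 60min RT, normalized to NEM inhibition, concentration-response curves fitted.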
ATXN viability: viability counter-screen for ATXN expression inhibitors; Potency, µM (series often up to 56.7 µM), usual class: cytotoxic; hit rate 0.49% among 400,000; S2 cells (HEK-293 line with an ATXN2-luciferase reporter) viability, CellTiter-Fluor protease fluorescence, 24 h; further: potency means the concentration at half of the fitted maximal effect; nearly all actives have a fitted effect of over 40% in size
USP1 inh: blocks the human USP1/UAF1 deubiquitinase complex. recombinant USP1/UAF1, Ub-Rhodamine cleavage fluorescence. Potency, µM (titrated, usually from 57.1 µM), for the others: at the highest dose activity change, negative = inhibition, most hits filed as inhibitors. hit rate 0.23% among 390,000; further: potency means the concentration at half of the fitted maximal effect; on the % scale 0 is the no-effect control and ±100 the full control effect; nearly all actives have a fitted effect of over 60% in size
Target sequence (O94782 whole entry, looked up): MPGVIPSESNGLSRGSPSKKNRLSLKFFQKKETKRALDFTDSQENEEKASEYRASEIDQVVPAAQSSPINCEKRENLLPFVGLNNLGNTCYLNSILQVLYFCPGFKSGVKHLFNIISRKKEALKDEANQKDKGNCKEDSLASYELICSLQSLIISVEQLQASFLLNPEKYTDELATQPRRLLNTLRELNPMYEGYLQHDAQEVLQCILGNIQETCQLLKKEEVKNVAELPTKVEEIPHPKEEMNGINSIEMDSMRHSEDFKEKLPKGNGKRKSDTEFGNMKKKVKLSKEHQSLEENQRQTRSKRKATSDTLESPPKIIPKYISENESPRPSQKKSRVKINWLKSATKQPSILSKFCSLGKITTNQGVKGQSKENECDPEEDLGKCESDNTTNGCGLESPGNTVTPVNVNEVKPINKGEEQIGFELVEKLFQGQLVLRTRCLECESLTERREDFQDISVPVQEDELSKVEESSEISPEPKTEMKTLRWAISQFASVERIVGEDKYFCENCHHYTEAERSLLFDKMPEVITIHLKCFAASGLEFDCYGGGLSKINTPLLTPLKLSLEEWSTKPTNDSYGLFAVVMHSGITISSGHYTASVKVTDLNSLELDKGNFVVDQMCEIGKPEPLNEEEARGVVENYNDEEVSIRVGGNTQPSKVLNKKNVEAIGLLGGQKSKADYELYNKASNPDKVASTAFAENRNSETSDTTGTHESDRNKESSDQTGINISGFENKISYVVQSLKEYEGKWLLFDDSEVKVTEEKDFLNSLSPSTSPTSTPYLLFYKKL
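Step one: compound is pinned into 1nM USP1/UAF1 in HEPES pH 7.8 buffer with TCEP. Step two: 15 min room-temperature incubation. Step three: Ub-Rho (150nM final) starts cleavage, tracked by fluorescence over six one-minute reads.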
ATXN2 expr inh: inhibitors of ATXN2 expression; Potency, µM (highest dose often 57 µM), for the others: top-dose activity change, negative = inhibition, hits mostly inhibitors; AID 1745845; HEK-293 ATXN2-luciferase reporter, luminescence, 24 h; hit rate 0.72% among 360,000; further: potency means the concentration at half of the fitted maximal effect; on the % scale 0 is the no-effect control and ±100 the full control effect; nearly all actives have a fitted effect of over 55% in size
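ATXN2-luciferase reporter cells (luciferase flanked by upstream and downstream ATXN2 gene portions) were treated 24 h at 37 °C with compounds at up to 57 uM. SteadyGlo luminescence gave expression; GF-AFC fluorescence gave viability.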
The depositor's hits bear a star; [ ] = remark or other dose. Unless noted, the call rests on the fitted dose curve; in most records, active means well fitted curve in the direction sought with a large enough effect; inconclusive means small, poorly fitted or top-dose-only effect, or another doubt; inactive means no such curve, though single readings can be large; an effect the other way counts as inactive or inconclusive.

`Cc1cccc(COc2ccc(-c3cc(C(F)(F)F)n4nc(C)cc4n3)cc2)c1` gave ATXN viability inactive, USP1 inh -17.6% and ATXN2 expr inh 14.1%.
For CCCCCN(C(=O)CN1CCC(Cc2ccccc2)CC1)c1c(N)n(CCCC)c(=O)[nH]c1=O the results were IL1B secr inh -78.1*, USP2a block 1.1%, ATXN viability inconclusive, USP1 inh -6.1% and ATXN2 expr inh -25.4%.
O=C(CCl)N(c1ccccc1)c1c[nH]c2ccccc12 was read as IL1B secr inh -99.5*, USP2a block 1.0%, ATXN viability 25.1µM*, USP1 inh -13.5% and ATXN2 expr inh inconclusive.
For Cc1c(NC(=O)Cc2ccc(F)cc2)cccc1-c1nc2cccnc2s1 the results were USP1 inh -4.1%.
Screening CCCC(=O)Nc1nnc(SCC(=O)NC2CC2)s1 returned IL1B secr inh -8.5, USP2a block 0.8%, ATXN viability inactive, USP1 inh -13.5% and ATXN2 expr inh -13.8%.
`NC1=NC2(CCCCC2)N=C(Nc2ccc(Br)cc2)N1` gave IL1B secr inh -101.7*, USP2a block 6.0%, ATXN viability inactive, USP1 inh -8.7% and ATXN2 expr inh -0.7%.
For Cc1c(C(=O)Nc2c(F)cccc2F)sc2ncnc(N3CCN(c4ccccc4)CC3)c12 the results were IL1B secr inh -56.9*, USP2a block -10.6%, ATXN viability inactive and USP1 inh -21.1%.
`CC(C)CC(N)c1csc(Nc2cnccn2)n1` (stereo not given) gave IL1B secr inh -15.8, ATXN viability inconclusive and ATXN2 expr inh -36.6%.
For COc1ccc(-c2nnc(-c3cc4c(ccc5ccccc54)oc3=O)o2)cc1 the results were IL1B secr inh 0.0, USP2a block 3.6%, ATXN viability inactive, USP1 inh -18.8% and ATXN2 expr inh -12.6%.
`COc1cc(CNCc2ccccc2)c(Br)cc1OC1CCCC1` gave IL1B secr inh -54.9*, USP2a block -1.2%, ATXN viability inactive, USP1 inh -18.5% and ATXN2 expr inh -7.7%[11.3 µM].
For COc1ccc(NC(=O)CN2CCN(CC(=O)Nc3ccc(OC)cc3)CC2)cc1 the results were IL1B secr inh -16.0, USP2a block 1.2%, USP1 inh -5.5% and ATXN2 expr inh -31.7%.
For COc1ccc(S(=O)(=O)N2CCC[C@H]2C(=O)N2CCC[C@H]2C(=O)NCc2ccc(F)cc2F)cc1C the results were IL1B secr inh 18.5, ATXN viability 25.1µM* and ATXN2 expr inh inconclusive.
Screening Brc1ccc2c(c1)C(c1ccc(N3CCOCC3)cc1)=NNC(c1cccs1)=N2 returned IL1B secr inh -28.0, USP2a block -0.8%, ATXN viability inactive, USP1 inh -20.1% and ATXN2 expr inh -2.0%.
For CCn1ncc(Br)c1C(=O)Nc1cccc(F)c1 the results were IL1B secr inh 16.2, USP2a block 4.4%, ATXN viability inactive, USP1 inh -14.6% and ATXN2 expr inh -4.3%.
CCC(=O)NC1=C(Cl)C(=O)C(NC(=O)CC)=C(Cl)C1=O was read as IL1B secr inh -85.5*, USP2a block -0.8% and USP1 inh 31.6µM*.
For O=C(O)c1cccc(-n2nc(-c3ccc(Cl)c([N+](=O)[O-])c3)c3ccccc3c2=O)c1 the results were IL1B secr inh -69.0*, USP2a block 4.1%, ATXN viability inactive, USP1 inh -27.7% and ATXN2 expr inh -4.2%.
For CC(=O)c1sc(NC(=O)CCCOc2ccc(Cl)cc2)nc1C the results were IL1B secr inh -12.7, USP2a block 7.7%, ATXN viability inactive, USP1 inh -16.3% and ATXN2 expr inh -20.0%.
For CCOc1ccc(S(=O)(=O)Nc2nc3ccccc3nc2Nc2ccc(OC)cc2)cc1 the results were ATXN viability inactive, USP1 inh -30.9% and ATXN2 expr inh 16.7%.
CCCCCCCCCCCCCCCCCCCCCCO was read as ATXN2 expr inh -1.3%.
Screening CN(Cc1cccc(Cl)c1Cl)C(=O)CCNC(=O)c1ccco1 returned IL1B secr inh -2.0, USP2a block -11.4%, ATXN viability inactive, USP1 inh inconclusive and ATXN2 expr inh -7.5%.
For COC(=O)[C@@H](Cc1c[nH]c2ccccc12)NC(=O)c1cc(=O)[nH]c2ccccc12 the results were IL1B secr inh -98.9*, USP2a block -0.4%, ATXN viability inactive, USP1 inh -18.6% and ATXN2 expr inh -19.5%.
`COc1cccc(S(=O)(=O)N(C)C[C@@H]2Oc3cc(C#CCN(C)C)ccc3S(=O)(=O)N([C@H](C)CO)C[C@@H]2C)c1` gave IL1B secr inh -25.3, ATXN viability inactive, USP1 inh -15.3% and ATXN2 expr inh -7.7%.
For CCOc1ccc(OCCC(=O)OCC(=O)N2CCN(S(=O)(=O)c3ccc(Cl)cc3)CC2)cc1 the results were IL1B secr inh -85.3*, USP2a block 2.2%, ATXN viability inactive, USP1 inh -25.0% and ATXN2 expr inh 47.4%.
For COc1cc(-c2cc(C)c3cccc(OC)c3n2)cc2c1OCCN(C(=O)Cn1nc(C)cc1C)C2 the results were ATXN viability inactive.
`O=C1c2ccc(Cl)cc2S(=O)(=O)c2cccc(C(=O)N3CCC(Cc4ccccc4)CC3)c21` gave IL1B secr inh -99.2*, USP2a block -0.3%, USP1 inh -26.5% and ATXN2 expr inh inconclusive.
O=C(OC1C2C=CC1C1C(=O)NC21)c1ccccc1 (stereo not given) was read as IL1B secr inh -10.2, ATXN viability inactive and USP1 inh -19.2%.
`CSc1nc(SCCN(C)C)c2c3c(sc2n1)COC(C)(C)C3` gave IL1B secr inh -60.9*, USP2a block -1.6%, ATXN viability inactive, USP1 inh -5.3% and ATXN2 expr inh -14.7%.
Screening COc1ccc(-c2csc(N(C)C(=O)c3cccs3)n2)cc1 returned IL1B secr inh -59.6*, USP2a block -0.2%, ATXN viability inactive, USP1 inh -15.6% and ATXN2 expr inh 19.4%.
`COc1cc(CNC(=O)c2ccc3oc(C(C)C)nc3c2)cc(OC)c1` gave IL1B secr inh -9.3, USP2a block -6.8%, ATXN viability inactive, USP1 inh -9.9% and ATXN2 expr inh 3.0%.
Screening CCn1cc(C(=O)NCc2ccc(Cl)cc2)c(=O)c2cc(S(=O)(=O)N(C)C)ccc21 returned IL1B secr inh -68.6*, USP2a block -1.6%, ATXN viability inactive, USP1 inh -21.9% and ATXN2 expr inh 0.0%.
